Experimental data published in PubChem BioAssay (NCI).
Compounds without any hit were thinned out: in the full panel of roughly 79,000, 15% have a hit. The source made the active and inactive calls. Rule as the data show it: active = growth inhibition above about 70%; inactive = the rest.

Legend:
[1] = NCI Yeast Anticancer Drug Screen. Data for the rad50 strain (AID 155);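 also: 0% = growth of vehicle-only cultures of the same strain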; settings: S. cerevisiae rad50 strain growth inhibition; at 50.0 µM; active compounds read high
Method in brief: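 A DNA repair-deficient yeast mutant serves as the test organism; compound-induced growth inhibition is calculated against vehicle-treated cells.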

[2] = NCI Yeast Anticancer Drug Screen. Data for the mec2-1 strain (AID 157); settings: S. cerevisiae mec2-1 strain, at 50.0 µM, active compounds read high
Method in brief: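 mec2-1 yeast strain, carrying an alteration in DNA damage repair or cell cycle control, was exposed to compounds; growth inhibition was measured relative to vehicle-treated controls.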

[3] = NCI Yeast Anticancer Drug Screen. Data for the sgs1 mgt1 strain (AID 161);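 also: 0% = growth of cultures given vehicle only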; settings: S. cerevisiae sgs1 mgt1 strain, at 50.0 µM, active compounds read high
Method in brief: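 Yeast cells carrying a defined DNA-repair defect were exposed to test compounds. Growth inhibition was measured relative to vehicle-treated controls.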

[4] = NCI Yeast Anticancer Drug Screen. Data for the cln2 rad14 strain (AID 165);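 also: 0% = growth equal to vehicle treated cultures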; settings: S. cerevisiae cln2 rad14 strain, at 50.0 µM, active compounds read high
Method in brief: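 Yeast carrying cln2 and rad14 alterations (cell cycle control and DNA damage repair) were exposed to compounds. Growth inhibition was measured against vehicle-treated controls.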

[5] = NCI Yeast Anticancer Drug Screen. Data for the bub3 strain (AID 167); settings: S. cerevisiae bub3 mutant strain, at 50.0 µM, active compounds read high
Method in brief: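 Inhibition values come from growth of compound-treated mutant yeast normalised to vehicle-treated controls.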

[6] = NCI Yeast Anticancer Drug Screen. Data for the mlh1 rad18 strain (AID 175); settings: S. cerevisiae mlh1 rad18 strain growth inhibition; at 50.0 µM; active compounds read high
Method in brief: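 Growth inhibition of the yeast strain was measured after compound exposure and expressed relative to vehicle-treated controls. The strain carries defined defects in DNA damage repair.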

Measured: growth inhibition

CC1(S)CCC2CC1C2(C)C (configuration not stated)
inactive: [1] -15.7% | [2] -54.1% | [3] -35% | [4] 4.95% | [5] -27.4% | [6] -12.1%

COc1ccc2c(c1)/C(=C/c1cc(OC)c(OC)c(OC)c1)C(=O)N2
inactive: [1] 4.3% | [2] -27.2% | [3] -8.7% | [4] -1.4% | [5] 1.2% | [6] 2.85%

CCN(C(=S)Nc1cccc(C(F)(F)F)c1)c1ccccc1
inactive: [1] 38.1% | [2] 22.9% | [3] 49% | [4] 13.9% | [5] 41% | [6] 22.6%

Cc1cc2c(=O)c(C)c[nH]c2cc1Cl
inactive: [1] -21.6% | [2] 5.2% | [3] -2.6% | [4] -46.1% | [5] -10.6% | [6] -7.55%

CCc1ccc2oc(-c3cc(O)c(-c4nc5cc(CC)ccc5o4)cc3O)nc2c1
inactive: [1] -19.2% | [2] -25.9% | [3] -22.2% | [4] 1.1% | [5] -25.5% | [6] 12.6%

O=C(O)/C=C/C=C/c1ccc(Cl)cc1
inactive: [1] 7.25% | [2] 23.4% | [3] 4.3% | [4] -14% | [5] 10.4% | [6] -1.95%

CCOC(=O)C1CCCc2sc(N)c(C#N)c21 (configuration not stated)
inactive: [1] 1.15% | [2] -13.8% | [3] 4.2% | [4] -28.4% | [5] 3.15% | [6] 0.95%

CCOC(=O)CCC(NC(=O)c1ccc(Nc2cnc3ccc(C(F)(F)F)cc3n2)cc1)C(=O)OCC (configuration not stated)
inactive: [1] 24.3% | [2] 6.45% | [3] 12.2% | [4] 14.1% | [5] 19.9% | [6] -23.8%

COc1ccc2oc(C(=O)O)cc2c1
inactive: [1] -4.55% | [2] -3.65% | [3] -9.05% | [4] -25% | [5] -6.6% | [6] 0.6%

COc1ccc2c(CC(=O)O)cc(=O)oc2c1
inactive: [1] 12.2% | [2] -22.8% | [3] 15.4% | [4] 7.7% | [5] 8.95% | [6] 14.2%

CCCCCCCCCCCC(=O)Nc1ccc(N(C)C(C)=O)cc1
inactive: [1] -14.4% | [2] -3.95% | [3] -9.1% | [4] -1.35% | [5] 7.2% | [6] -10.1%

N=C(N)C=O
inactive: [1] -12.4% | [2] 0.3% | [3] 5.45% | [4] 0.05% | [5] 1.45% | [6] -7.95%

CC1(C)/C(=C/N=O)N(O)C(C)(C)N1O
inactive: [1] -26.9% | [2] -34.6% | [3] -43.8% | [4] 5.75% | [5] -35.9% | [6] -15.2%

OCCNc1ncnc2nc[nH]c12
inactive: [1] -17.9% | [2] -3.5% | [3] -12.5% | [4] 65.5% | [5] -46.5% | [6] 2.5%

CCN(CC)C1Oc2cc3c(cc2C(c2cccc(OC)c2OC)C1C)OCO3 (configuration not stated)
inactive: [1] 28.4% | [2] 28.8% | [3] 46.5% | [4] 41.7% | [5] 41.9% | [6] 63.3%

COC(=O)c1cc(C(c2cc(C)c(O)c(C(=O)OC)c2)c2cc(C)c(O)c(C(=O)OC)c2)cc(C)c1O
inactive: [1] -6.9% | [2] 10.6% | [3] -4.4% | [4] -6.2% | [5] -0.3% | [6] 3.9%

O=C(NCCCCN1CCCC1)C(c1cc2ccccc2s1)C1CCCCC1 (configuration not stated)
inactive: [1] 20.1% | [2] 9.25% | [3] 42.2% | [4] 4.25% | [5] 24.2% | [6] 33.1%

COc1ccc(C2(c3ccc(OC)cc3)c3ccccc3Cc3c(OC)cccc32)cc1
inactive: [1] -1.55% | [2] 16.7% | [3] -5.65% | [4] 2.8% | [5] -11.2% | [6] 6.4%

COc1cccc(C(=O)c2ccc(OC)cc2C(=O)O)c1
inactive: [1] 5.95% | [2] -10.2% | [3] -2.8% | [4] -31.9% | [5] 4.3% | [6] 0.85%

Cc1nn(-c2nc(-c3ccccc3)cs2)c(C)c1C
inactive: [1] -6.05% | [2] -8.6% | [3] -20.6% | [4] 2.9% | [5] -0.5% | [6] -8.2%

Cc1ccc(-c2cn3c(nc4ccccc43)c(C)n2)cc1
inactive: [1] -27.5% | [2] 5.5% | [3] 15.3% | [4] -7.95% | [5] 13% | [6] -29.5%

N#Cc1c(-c2ccccc2)cc(-c2ccccc2)[nH]c1=O
inactive: [1] 18.6% | [2] 7.4% | [3] 16.4% | [4] 11.7% | [5] 3.5% | [6] 22.9%

CC(C)NC(=O)CCC(=O)O
inactive: [1] -14.9% | [2] 21.6% | [3] -17.9% | [4] -5.65% | [5] 12.1% | [6] 0.5%

Cc1cc2c(cc1Cl)SC(NNC(=O)c1ccccc1)=NS2(=O)=O
inactive: [1] -44.9% | [2] -31.7% | [3] -43.8% | [4] -42.2% | [5] -31.1% | [6] -38.2%

CCOC(=O)c1ccc(-n2c(SCC)nc3sc(C)c(C)c3c2=O)cc1
inactive: [1] -18.9% | [2] -17.8% | [3] -40.5% | [4] -38.5% | [5] -31.8% | [6] -29.3%

O=C1CCSSCCC(=O)NCCCN1
inactive: [1] 1% | [2] -5.3% | [3] -24.4% | [4] 15.2% | [5] -24.1% | [6] -6.3%

CCCCn1c2c(c3ccccc3c1=O)C(=O)c1ccccc1-2
inactive: [1] 12.1% | [2] -15.7% | [3] -4.8% | [4] 2.1% | [5] -18% | [6] -53%

Nc1ccc([N+](=O)[O-])c(Cl)c1
inactive: [1] 5.35% | [2] -8.3% | [3] -11% | [4] -18.1% | [5] -13.1% | [6] 13.3%

CC(NC(=O)C(Cc1ccccc1)NC(=O)OCc1ccccc1)C(=O)NC1C(CO)OC(n2cnc3c(N)ncnc32)C1O (configuration not stated)
inactive: [1] 15.3% | [2] -3.9% | [3] -2.1% | [4] -1.1% | [5] -2.5% | [6] 16.5%

C[N+]1(CC(O)C[N+]2(C)CCCCCC2)CCCCCC1
inactive: [1] 11.3% | [2] 14.1% | [3] -7.65% | [4] -6.2% | [5] -2.9% | [6] 32.8%

O=C1NC(=S)S/C1=C\c1c(Cl)cccc1Cl
inactive: [1] 56.9% | [2] 19% | [3] 61.1% | [4] 16.9% | [5] 27.9% | [6] 60.4%

OCC1COc2ccc(Cl)cc2O1 (configuration not stated) (tested in a mixture with another compound)
inactive: [1] -10.3% | [2] -7.3% | [3] 2.65% | [4] 16.8% | [5] 6.85% | [6] 4.8%

Nc1ccc(C(=O)Nc2ccc(C(=O)Nc3ccc4c(O)cc(S(=O)(=O)O)cc4c3)cc2)cc1
inactive: [1] -6.3% | [2] -6.65% | [3] -4.6% | [4] -34.3% | [5] -4.7% | [6] 12.8%

CCOC(=O)CC[C@H](NC(=O)c1[nH]cnc1/N=N/N(C)C)C(=O)OCC
inactive: [1] -24.5% | [2] -41.5% | [3] -56% | [4] 3.7% | [5] -12.1% | [6] -36.9%

O=c1c2ccccc2nc(-c2ccccc2)n1NC(=S)Nc1ccccc1
inactive: [1] -27.9% | [2] -42.6% | [3] -39.8% | [4] -13.8% | [5] -19.9% | [6] -19%

COc1ccc(NC(=O)CC(=O)n2nc(-c3ccccc3)c(N=Nc3ccccc3C)c2-c2ccccc2)cc1
inactive: [1] -1.5% | [2] -2.1% | [3] -0.8% | [4] 7.8% | [5] 21.1% | [6] 6.65%

O=C1c2ccccc2C(=O)N1CNc1ccccc1Cl
inactive: [1] 27.8% | [2] 8.95% | [3] 23.2% | [4] 18.2% | [5] 18.2% | [6] 17.3%
